From PubChem BioAssay AID1159580 (chemical genetic matrix, 2015)
Out of some 5,500 compounds screened, about 2,000 (36%) were called active. Inconclusive results (about 18%) are left out. The list shows a part of the results. A number with no mark means an inactive call. Rule as the data show it: active = normalized growth mostly below about 0.91 (no sharp cut-off); inconclusive = no clear call, values can overlap the other calls; inactive = mostly above about 0.92.

Assay: chemical genetic growth profiling, strain panel (AID 1159580);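 also: tested at 20 µM; growth read once vehicle control cultures reached saturation at 30 °C; 1 = growth at the plate median or of vehicle wells; lower values mean less growth of the strain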
Conditions: growth OD
[1] = S. cerevisiae deletion strains, locus YDL101C, strain DUN1, hits give low values
[2] = S. cerevisiae deletion strains, locus YHR030C, strain SLT2, hits give low values
[3] = S. cerevisiae deletion strains, locus YGR078C, strain PAC10, hits give low values
[4] = S. cerevisiae deletion strains, locus YNL153C, strain GIM3, hits give low values
[5] = S. cerevisiae deletion strains, locus YAL013W, strain DEP1, hits give low values
[6] = S. cerevisiae deletion strains, locus YBR229C, strain ROT2, hits give low values
[7] = S. cerevisiae deletion strains, locus YDR150W, strain NUM1, hits give low values
[8] = S. cerevisiae deletion strains, locus YEL061C, strain CIN8, hits give low values
[9] = S. cerevisiae deletion strains, locus YHR087W, strain rtc3, hits give low values
[10] = S. cerevisiae deletion strains, locus YJR043C, strain POL32, hits give low values
[11] = S. cerevisiae deletion strains, locus YJR075W, strain HOC1, hits give low values
[12] = S. cerevisiae deletion strains, locus YLR039C, strain RIC1, hits give low values
[13] = S. cerevisiae deletion strains, locus YLR058C, strain SHM2 (second series), hits give low values
[14] = S. cerevisiae deletion strains, locus YLR085C, strain ARP6, hits give low values
[15] = S. cerevisiae deletion strains, locus YLR262C, strain YPT6, hits give low values
[16] = S. cerevisiae deletion strains, locus YML094W, strain GIM5, hits give low values
[17] = S. cerevisiae deletion strains, locus YMR219W, strain ESC1, hits give low values
[18] = S. cerevisiae deletion strains, locus YMR263W, strain SAP30, hits give low values
[19] = S. cerevisiae deletion strains, locus YNL298W, strain CLA4 (second series), hits give low values
[20] = S. cerevisiae deletion strains, locus YNL322C, strain KRE1, hits give low values
[21] = S. cerevisiae deletion strains, locus YNR030W, strain Alg12, hits give low values
[22] = S. cerevisiae deletion strains, locus YPL055C, strain LGE1, hits give low values
[23] = S. cerevisiae deletion strains, locus YPL241C, strain CIN2, hits give low values
[24] = S. cerevisiae deletion strains, locus YPR135W, strain CTF4, hits give low values

SMILES: S=C(NCc1cccs1)Nc1cc(Cl)cc(Cl)c1
- normalized growth (S. cerevisiae deletion strains, locus YAR019C, strain CDC15, hits give low values): 0.942
- normalized growth (S. cerevisiae deletion strains, locus YBL105C, strain PKC1, hits give low values): 0.947
- normalized growth (S. cerevisiae deletion strains, locus YBR135W, strain CKS1, hits give low values): 0.936
- normalized growth (S. cerevisiae deletion strains, locus YBR136W, strain MEC1, hits give low values): 0.945
- normalized growth (S. cerevisiae deletion strains, locus YBR160W, strain CDC28, hits give low values): 0.944
- normalized growth (S. cerevisiae deletion strains, locus YDL017W, strain CDC7, hits give low values): 0.955
- normalized growth (S. cerevisiae deletion strains, locus YDL028C, strain MPS1, hits give low values): 0.944
- normalized growth [1]: 0.979
- normalized growth (S. cerevisiae deletion strains, locus YDL108W, strain KIN28, hits give low values): 0.947
- normalized growth (S. cerevisiae deletion strains, locus YDL132W, strain cdc53, hits give low values): 0.962
- normalized growth (S. cerevisiae deletion strains, locus YDL214C, strain PRR2, hits give low values): 0.912
- normalized growth (S. cerevisiae deletion strains, locus YDR052C, strain DBF4, hits give low values): 0.96
- normalized growth (S. cerevisiae deletion strains, locus YDR054C, strain cdc34, hits give low values): 0.967
- normalized growth (S. cerevisiae deletion strains, locus YDR226W, strain ADK1, hits give low values): 0.955
- normalized growth (S. cerevisiae deletion strains, locus YDR477W, strain SNF1, hits give low values): 0.894
- normalized growth (S. cerevisiae deletion strains, locus YER123W, strain YCK3, hits give low values): 0.848
- normalized growth (S. cerevisiae deletion strains, locus YER133W, strain GLC7, hits give low values): 0.867
- normalized growth (S. cerevisiae deletion strains, locus YFL009W, strain cdc4, hits give low values): 0.928
- normalized growth (S. cerevisiae deletion strains, locus YFL029C, strain CAK1, hits give low values): 0.936
- normalized growth (S. cerevisiae deletion strains, locus YFR003C, strain YPI1, hits give low values): 0.948
- normalized growth (S. cerevisiae deletion strains, locus YFR019W, strain FAB1, hits give low values): 0.95
- normalized growth (S. cerevisiae deletion strains, locus YFR028C, strain CDC14, hits give low values): 0.959
- normalized growth (S. cerevisiae deletion strains, locus YGR040W, strain KSS1, hits give low values): 0.891
- normalized growth (S. cerevisiae deletion strains, locus YGR052W, strain FMP48, hits give low values): 0.964
- normalized growth (S. cerevisiae deletion strains, locus YGR092W, strain DBF2, hits give low values): 0.739
- normalized growth [2]: 0.988
- normalized growth (S. cerevisiae deletion strains, locus YHR079C, strain IRE1, hits give low values): 0.961
- normalized growth (S. cerevisiae deletion strains, locus YHR082C, strain KSP1, hits give low values): 0.901
- normalized growth (S. cerevisiae deletion strains, locus YHR205W, strain SCH9, hits give low values): 0.946
- normalized growth (S. cerevisiae deletion strains, locus YIL147C, strain SLN1, hits give low values): 0.949
- normalized growth (S. cerevisiae deletion strains, locus YJL095W, strain BCK1, hits give low values): 0.958
- normalized growth (S. cerevisiae deletion strains, locus YJL128C, strain PBS2, hits give low values): 0.892
- normalized growth (S. cerevisiae deletion strains, locus YJL157C, strain FAR1, hits give low values): 0.879
- normalized growth (S. cerevisiae deletion strains, locus YJR016C, strain ILV3, hits give low values): 0.948
- normalized growth (S. cerevisiae deletion strains, locus YJR066W, strain TOR1 (second series), hits give low values): 0.874
- normalized growth (S. cerevisiae deletion strains, locus YJR066W, strain TOR1, hits give low values): 0.917
- normalized growth (S. cerevisiae deletion strains, locus YKL048C, strain ELM1, hits give low values): 0.953
- normalized growth (S. cerevisiae deletion strains, locus YKL067W, strain YNK1, hits give low values): 0.902
- normalized growth (S. cerevisiae deletion strains, locus YKL101W, strain HSL1, hits give low values): 0.923
- normalized growth (S. cerevisiae deletion strains, locus YKL193C, strain SDS22, hits give low values): 0.937
- normalized growth (S. cerevisiae deletion strains, locus YKL203C, strain TOR2, hits give low values): 0.944
- normalized growth (S. cerevisiae deletion strains, locus YLR113W, strain HOG1, hits give low values): 0.912
- normalized growth (S. cerevisiae deletion strains, locus YLR133W, strain CKI1, hits give low values): 0.931
- normalized growth (S. cerevisiae deletion strains, locus YLR403W, strain SFP1, hits give low values): 0.898
- normalized growth (S. cerevisiae deletion strains, locus YML070W, strain DAK1, hits give low values): 0.883
- normalized growth (S. cerevisiae deletion strains, locus YMR001C, strain CDC5, hits give low values): 0.941
- normalized growth (S. cerevisiae deletion strains, locus YMR205C, strain PFK2 (second series), hits give low values): 0.918
- normalized growth (S. cerevisiae deletion strains, locus YMR277W, strain FCP1, hits give low values): 0.934
- normalized growth (S. cerevisiae deletion strains, locus YNL006W, strain LST8, hits give low values): 0.944
- normalized growth (S. cerevisiae deletion strains, locus YNL020C, strain ARK1, hits give low values): 0.906
- normalized growth (S. cerevisiae deletion strains, locus YNL161W, strain CBK1, hits give low values): 0.946
- normalized growth (S. cerevisiae deletion strains, locus YNL183C, strain NPR1, hits give low values): 0.928
- normalized growth (S. cerevisiae deletion strains, locus YNL207W, strain RIO2, hits give low values): 0.928
- normalized growth (S. cerevisiae deletion strains, locus YNL222W, strain SSU72, hits give low values): 0.93
- normalized growth (S. cerevisiae deletion strains, locus YNL307C, strain MCK1 (second series), hits give low values): 0.935
- normalized growth (S. cerevisiae deletion strains, locus YOL078W, strain AVO1, hits give low values): 0.934
- normalized growth (S. cerevisiae deletion strains, locus YOL136C, strain PFK27, hits give low values): 0.897
- normalized growth (S. cerevisiae deletion strains, locus YOR061W, strain CKA2, hits give low values): 0.872
- normalized growth (S. cerevisiae deletion strains, locus YOR119C, strain RIO1, hits give low values): 0.936
- normalized growth (S. cerevisiae deletion strains, locus YOR231W, strain MKK1, hits give low values): 1.01
- normalized growth (S. cerevisiae deletion strains, locus YOR329C, strain SCD5, hits give low values): 0.949
- normalized growth (S. cerevisiae deletion strains, locus YPL031C, strain PHO85, hits give low values): 0.865
- normalized growth (S. cerevisiae deletion strains, locus YPL153C, strain RAD53, hits give low values): 0.862
- normalized growth (S. cerevisiae deletion strains, locus YPL204W, strain HRR25, hits give low values): 0.878
- normalized growth (S. cerevisiae deletion strains, locus YPL209C, strain IPL1, hits give low values): 0.942
- normalized growth (S. cerevisiae deletion strains, locus YPL256C, strain CLN2, hits give low values): 0.961
- normalized growth (S. cerevisiae deletion strains, locus YPR025C, strain CCL1, hits give low values): 0.949
- normalized growth (S. cerevisiae deletion strains, locus YPR106W, strain ISR1, hits give low values): 0.948
- normalized growth (S. cerevisiae deletion strains, locus YPR111W, strain DBF20, hits give low values): 0.952
- normalized growth (S. cerevisiae deletion strains, strain NNK1, hits give low values): 0.959
- normalized growth (S. cerevisiae deletion strains, strain TSCII, hits give low values): 0.936

SMILES: COc1cc([C@@H]2c3cc4c(cc3[C@H](O)C3COC(=O)[C@@H]32)OCO4)cc(OC)c1OC (stereo partly specified)
- normalized growth (S. cerevisiae deletion strains, locus YAL040C, strain CLN3, hits give low values): 1.06
- normalized growth (S. cerevisiae deletion strains, locus YCL061C, strain MRC1 (second series), hits give low values): 0.999
- normalized growth (S. cerevisiae deletion strains, locus YDR363W, strain ESC2, hits give low values): 1
- normalized growth (S. cerevisiae deletion strains, locus YER002W, strain NOP16, hits give low values): 1.02
- normalized growth [3]: 1.02
- normalized growth [4]: 1.04
- normalized growth (S. cerevisiae deletion strains, locus YNL175C, strain NOP13, hits give low values): 1.02
- normalized growth (S. cerevisiae deletion strains, locus YNL197C, strain WHI3, hits give low values): 1
- normalized growth (S. cerevisiae deletion strains, locus YNL224C, strain SQS1, hits give low values): 1
- normalized growth (S. cerevisiae deletion strains, locus YOR083W, strain WHI5 (second series), hits give low values): 1

SMILES: CC(=N/O)/C(C)=C/c1ccc(Cl)cc1
- normalized growth [5]: 0.8 (active)
- normalized growth [6]: 0.822 (active)
- normalized growth [1]: 0.835 (active)
- normalized growth [7]: 0.847
- normalized growth [8]: 0.648 (active)
- normalized growth [3]: 0.752 (active)
- normalized growth (S. cerevisiae deletion strains, locus YGR229C, strain SMI1, hits give low values): 0.898 (active)
- normalized growth [2]: 0.165 (active)
- normalized growth [9]: 0.785 (active)
- normalized growth [10]: 0.824 (active)
- normalized growth [11]: 0.521 (active)
- normalized growth [12]: 0.327 (active)
- normalized growth [13]: 0.848 (active)
- normalized growth [14]: 0.164 (active)
- normalized growth [15]: 0.311 (active)
- normalized growth [16]: 0.712 (active)
- normalized growth [17]: 0.855 (active)
- normalized growth [18]: 0.837 (active)
- normalized growth [4]: 0.852 (active)
- normalized growth [19]: 0.441 (active)
- normalized growth [20]: 0.885 (active)
- normalized growth [21]: 0.555 (active)
- normalized growth (S. cerevisiae deletion strains, locus YOL006C, strain TOP1, hits give low values): 0.305 (active)
- normalized growth [22]: 0.56 (active)
- normalized growth [23]: 0.502 (active)
- normalized growth [24]: 0.231 (active)

SMILES: C/C(=N/O)c1ccn(S(=O)(=O)c2ccc(Cl)cc2)c1
- normalized growth [5]: 0.998
- normalized growth [6]: 1.02
- normalized growth (S. cerevisiae deletion strains, locus YCL061C, strain MRC1, hits give low values): 1.05
- normalized growth [1]: 1.03
- normalized growth (S. cerevisiae deletion strains, locus YDL134C, strain PPH21, hits give low values): 1
- normalized growth [7]: 0.891
- normalized growth [8]: 0.983
- normalized growth [3]: 1.01
- normalized growth [2]: 1.02
- normalized growth [9]: 0.992
- normalized growth [10]: 1.05
- normalized growth [11]: 1.02
- normalized growth (S. cerevisiae deletion strains, locus YKL190W, strain CNB1, hits give low values): 0.995
- normalized growth [12]: 1.04
- normalized growth [13]: 0.978
- normalized growth [14]: 0.99
- normalized growth [15]: 1.04
- normalized growth [16]: 1.02
- normalized growth [17]: 0.996
- normalized growth [18]: 0.998
- normalized growth (S. cerevisiae deletion strains, locus YNL128W, strain TEP1, hits give low values): 1
- normalized growth [4]: 1.05
- normalized growth [19]: 1.02
- normalized growth [20]: 0.983
- normalized growth [21]: 1
- normalized growth [22]: 0.989
- normalized growth [23]: 1
- normalized growth [24]: 1.06
- normalized growth (S. cerevisiae strains, strain wild type, hits give low values): 1.01
